Screening data from PubChem BioAssay.
Shown are actives, neighbours in structure and some others; about 19% of the full set was active somewhere.
Pf growth 96h = Primary qHTS for delayed death inhibitors of the malarial parasite plastid, 96 hour incubation. Potency, µM (top dose mostly 28.7 µM), inactives show at the highest dose activity change, negative = inhibition, actives largely listed as inhibitors. actives 6.9% (n = 320,000). P. falciparum luciferase reporter growth, 96 h. AID 504834, 2011; note: potency is the fitted concentration of half-maximal effect; % is set by controls: 0 for no effect and ±100 for the full control effect
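Compounds incubated with erythrocytes infected by luciferase-expressing P. falciparum (2% hematocrit, 0.05% parasitemia final) for 96 hours, 37 C in 5% CO2. Growth inhibition scored as decreased luciferase luminescence.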
Shiga toxin inh = A qHTS for Small Molecule Inhibitors of Shiga Toxin; Vero cells, Shiga toxin protein synthesis inhibition reporter; inhibition, % at 38.7 µM; actives 9.2% (n = 290,000); in the data active = inhibition mostly above about 28%, no sharp cut-off; inactive = mostly below about 43%; note: 0% is about no effect
LASV entry inh = qHTS for Inhibitors of binding or entry into cells for Lassa Virus; Lassa virus pseudotype entry inhibition, cell reporter; Potency, µM (highest dose often 37.9 µM), without a hit: top-dose activity change, negative = inhibition, usual class: inhibitors; actives 1.2% (n = 300,000); calls by dose curve; tested in HEK293 cells; note: potency is the fitted concentration of half-maximal effect; % is set by controls: 0 for no effect and ±100 for the full control effect; nearly all actives have a fitted effect of over 50% in size
Cycloheximide cs = Cycloheximide Counterscreen for Small Molecule Inhibitors of Shiga Toxin | cell reporter, cycloheximide protein synthesis inhibition counterscreen | max response, % | actives 12% (n = 300,000) | AID 2314, 2010; in the data active = max response mostly above about 13%, no sharp cut-off; inactive = mostly below about 14%; note: read at 38.3 µM for the half of the compounds with a filed dose; 0% is about no effect
Marburg entry inh = qHTS for inhibitors of binding or entry into cells for Marburg Virus | Marburg virus pseudotyped entry inhibition, cell reporter | Potency, µM (series often up to 37.8 µM), for inactives: at the highest dose activity change, negative = inhibition, usual class: inhibitors | actives 1.8% (n = 300,000) | AID 540276, 2011; calls by dose curve; tested in HEK293 cells; note: potency is the fitted concentration of half-maximal effect; % is set by controls: 0 for no effect and ±100 for the full control effect
Pf growth 48h = Primary qHTS for delayed death inhibitors of the malarial parasite plastid, 48 hour incubation | actives 5.9% (n = 310,000) | Potency, µM (series often up to 28.7 µM), without a hit: at the highest dose activity change, negative = inhibition, usual class: inhibitors | AID 504832, 2011 | P. falciparum luciferase growth in erythrocytes, 48 h; note: potency is the fitted concentration of half-maximal effect; % is set by controls: 0 for no effect and ±100 for the full control effect
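Erythrocytes infected with P. falciparum carrying an integrated firefly luciferase reporter (2% hematocrit, 0.1% parasitemia final) were exposed to compounds in RPMI 1640 with 0.5% Albumax at 37 C, 5% CO2. Growth inhibition was scored as reduced luminescence.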
* hit, by the source's call; [ ] = dose if it differs, or a comment. Unless noted, calls come from the whole dose curve; as a rule, active = well fitted inhibition curve with a large enough effect; inconclusive = small, poorly fitted or top-dose-only effect, or another doubt; inactive = no such curve, though single readings can be large or run the other way.

For CC1CCCN(C(=O)c2ccc([N+](=O)[O-])o2)C1 (stereo not drawn) the results were Pf growth 96h inconclusive, Shiga toxin inh -2, Cycloheximide cs -2 and Pf growth 48h 13µM*.
`CCc1ccc2nc(NC(=O)c3ccc4c(=O)[nH]c(CN5CCOCC5)nc4c3)sc2c1` gave Pf growth 96h 22%, Shiga toxin inh 65*, LASV entry inh 2%, Cycloheximide cs 43* and Marburg entry inh 1%.
COC(=O)c1ccccc1NC(=O)CSc1ncccn1 was read as Pf growth 96h 12%, Shiga toxin inh 31, LASV entry inh 17%, Cycloheximide cs 8, Marburg entry inh 23% and Pf growth 48h 11%.
Screening Cc1ccc(Nc2nnc(-c3ccncc3)s2)c(Br)c1 returned Pf growth 96h inconclusive, Shiga toxin inh 26, LASV entry inh 0%, Cycloheximide cs 27*, Marburg entry inh 25% and Pf growth 48h inconclusive.
For CCS(=O)(=O)Nc1cc(-c2nc3cccnc3s2)ccc1C the results were Pf growth 96h 121%, Shiga toxin inh 87*, Cycloheximide cs 66* and Pf growth 48h 87%.
`COc1ccc(Nc2cc(C(=O)NCCCN3CCN(C)CC3)c3ccccc3n2)cc1OC` gave Pf growth 96h 13%, Shiga toxin inh 1, LASV entry inh 5%, Cycloheximide cs -4, Marburg entry inh 1%[46.1 µM] and Pf growth 48h 35%.
`COCCN1CCN(C(=O)c2ccc3nc(Cc4ccc(OC)c(OC)c4)oc3c2)CC1` gave Pf growth 96h inconclusive, Shiga toxin inh 14, LASV entry inh -18%, Cycloheximide cs 10, Marburg entry inh inconclusive and Pf growth 48h -24%.
O=C(CN1CCCCC1)Nc1nnc(-c2ccccc2)s1 was read as Pf growth 96h 19%, Shiga toxin inh 72*, LASV entry inh 6%, Cycloheximide cs 20*, Marburg entry inh 13% and Pf growth 48h -8%.
CCOP(=O)(OCC)C(NC(=O)CC(C)C)C(Cl)(Cl)Cl (stereo not drawn) was read as Pf growth 96h 13%, Shiga toxin inh -17, Cycloheximide cs -1, Marburg entry inh -6%[46.1 µM] and Pf growth 48h 2%.
Screening O=C(NNC(=O)c1ccccc1OCc1ccccc1)c1ccccc1F returned Pf growth 96h 68%, Shiga toxin inh 73*, LASV entry inh -5%[46.1 µM], Cycloheximide cs 69*, Marburg entry inh -18%[46.1 µM] and Pf growth 48h 41%.
O=C(Nc1ccc(N2CCN(C(=O)c3ccccc3)CC2)cc1)c1ccc2c(c1)OCCO2 was read as Pf growth 96h inconclusive, Shiga toxin inh 62*, LASV entry inh inconclusive, Cycloheximide cs 55*, Marburg entry inh inconclusive and Pf growth 48h inconclusive.
Cn1c(N)c(C(=O)COC(=O)c2ccccc2C(=O)c2ccccc2)c(=O)n(C)c1=O was read as Pf growth 96h -113% and Pf growth 48h 13µM*.
CCN(CC)S(=O)(=O)c1cccc(NC(=O)CSc2nnc(N)s2)c1 was read as Pf growth 96h 4%, Shiga toxin inh 21, LASV entry inh 1%, Cycloheximide cs 3, Marburg entry inh 5%[46.1 µM] and Pf growth 48h 10%.
Screening Cc1ccc(NC(=O)Nc2ccc(Cl)cn2)cc1 returned Pf growth 96h -18%, Shiga toxin inh 44*, Cycloheximide cs 39* and Pf growth 48h 102%.
`COCCNC(=O)CN(Cc1ccc(Cl)cc1)S(C)(=O)=O` gave Shiga toxin inh -19, LASV entry inh 2%, Cycloheximide cs -1, Marburg entry inh 1% and Pf growth 48h 15%.
COc1ccc(Nc2nc(NCc3ccco3)nc(N3CCOCC3)n2)cc1 was read as Pf growth 96h inconclusive, Shiga toxin inh -11, LASV entry inh -1%, Cycloheximide cs 1, Marburg entry inh 2.8µM* and Pf growth 48h inconclusive.
O=C(NCCc1ccccc1)c1cnc2sccn2c1=O was read as Pf growth 96h 146%, Shiga toxin inh 93*, Cycloheximide cs 43* and Pf growth 48h 133%.
